The values that follow come from PubChem BioAssay (NCATS).

Experiment [1] concerns the target Cytochrome P450 3A4 (Homo sapiens) (UniProt P08684). Description: Cytochrome P450 family 3 subfamily A member 4 (CYP3A4) small molecule antagonists: luciferase qHTS assay (AID 1645841; active = well fitted curve in the direction sought with a large enough effect in the repeat runs; an effect the other way counts as inactive or inconclusive; also: nearly all actives have a fitted effect of over 45% in size). An outline of the steps:
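Luminescent CYP3A4 activity readout: compounds plus enzyme-substrate mix 10 min at room temperature, reaction started with NADPH regenerating system for 1 h, stopped with detection reagent, read after 20 min. Ketoconazole served as control.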
For orientation: Quantitative high-throughput screening tests each substance at several concentrations.

Experiment [2] addresses N-terminal Xaa-Pro-Lys N-methyltransferase 1 (Homo sapiens) (UniProt Q9BV86). Briefly: Confirmatory qHTS for Inhibitors of N-terminal methyltransferase 1 (NTMT1): MTaseGlo Assay (AID 1645874). Also: potency is read from the fitted curve at half-maximal effect; nearly all actives have a fitted effect of over 65% in size. The settings on record: NTMT1 enzyme, MTase-Glo SAH luminescence. A digest of the protocol: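 Room-temperature NTMT1 reaction, 30 min, with 100 uM SAM and 1 uM SPKRIA substrate; enzyme 125 nM. Read-out: MTase-Glo luminescence, normalized to no-enzyme and DMSO controls.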

Experiment [3] in a line: NCATS anti-infectives library activity on HEK293 viability as a counter-qHTS vs the C. elegans viability qHTS (AID 1745854). A digest of the protocol:
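CellTiter-Glo luminescence, read on a CCD imager, scored viability of HEK293 cells after 24 hr compound exposure at 37C. Library tested in several concentrations, 1:5 steps, up to 41.7 uM; digitonin served as control.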

Experiment [4] addresses Calcium and integrin-binding protein 1 (Homo sapiens) (UniProt Q99828). Briefly: Primary qHTS for Identification of Calcium Integrin Binding Protein 1 (CIB1) Competitor (AID 1508620).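 Also: GST tagged CIB1 binding a fluorescein labelled alphaIIb integrin peptide tracer; top concentration of the series differs between compounds.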 A digest of the protocol: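 CIB1-GST (1 uM final) and compound incubated 15 min at room temperature before adding FITC-alphaIIb peptide tracer (100 nM final). Competition for binding read by fluorescence polarization (ex 480, em 540) after another 15 min at room temperature.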

The nature of experiment [5]: Primary qHTS for small molecule stabilizers of the endoplasmic reticulum resident proteome: Secreted ER Calcium Modulated Protein (SERCaMP) assay (AID 1508630). A digest of the protocol:
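The SH-SY5Y reporter protocol was run at 3 concentrations up to 38.3 uM (primary) or 11 concentrations (follow-up): 16 h compound, 100 nM thapsigargin for 4 h, then extracellular luciferase luminescence.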

Experiment [6] in a line: Counterscreen qHTS for small molecule stabilizers of the endoplasmic reticulum resident proteome: GLuc-NoTag assay (AID 1508627).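 Also: SH-SY5Y cells given compound then 100 nM thapsigargin to empty ER calcium; series mostly up to about 76 µM.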 An outline of the steps: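 Counterscreen line: SH-SY5Y-GLuc-NoTag cells, treated with compound 19 hr before a 4 hr, 100 nM thapsigargin calcium depletion. Secreted Gaussia luciferase in the medium was measured by luminescence after coelenterazine was added (0.07x final), with cells unlysed.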

SMILES strings stand for the structures. Results filed as inconclusive are left out. Where a call stands in place of a potency, no number is given. A number with no mark means an inactive call. The source made the active and inactive calls. Unless noted, calls follow the shape of the dose curve; as a rule, active = well fitted curve in the direction sought with a large enough effect; inconclusive = small, poorly fitted or top-dose-only effect, or another doubt; inactive = no such curve, though single readings can be large; an effect the other way counts as inactive or inconclusive.

Calcium and integrin-binding protein 1 (Homo sapiens), sequence (Q99828 whole entry, looked up): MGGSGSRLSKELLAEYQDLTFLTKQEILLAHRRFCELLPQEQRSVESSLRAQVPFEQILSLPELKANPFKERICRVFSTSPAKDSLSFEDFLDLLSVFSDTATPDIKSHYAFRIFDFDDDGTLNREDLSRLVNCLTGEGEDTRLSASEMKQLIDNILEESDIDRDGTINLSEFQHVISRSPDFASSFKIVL
Cytochrome P450 3A4 (Homo sapiens), sequence (P08684 whole entry, looked up): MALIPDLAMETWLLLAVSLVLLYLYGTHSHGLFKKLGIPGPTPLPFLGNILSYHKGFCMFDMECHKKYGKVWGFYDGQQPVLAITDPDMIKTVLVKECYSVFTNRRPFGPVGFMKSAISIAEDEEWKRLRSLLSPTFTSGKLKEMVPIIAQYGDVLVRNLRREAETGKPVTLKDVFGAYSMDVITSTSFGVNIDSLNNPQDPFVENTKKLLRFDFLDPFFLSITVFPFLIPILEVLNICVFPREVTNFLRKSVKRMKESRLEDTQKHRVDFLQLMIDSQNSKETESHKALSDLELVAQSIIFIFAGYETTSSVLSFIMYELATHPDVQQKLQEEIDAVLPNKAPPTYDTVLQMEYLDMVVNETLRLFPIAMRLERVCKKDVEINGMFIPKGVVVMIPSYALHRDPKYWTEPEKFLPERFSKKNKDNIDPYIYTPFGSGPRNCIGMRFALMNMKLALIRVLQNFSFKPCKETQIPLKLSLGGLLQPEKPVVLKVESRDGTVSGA
N-terminal Xaa-Pro-Lys N-methyltransferase 1 (Homo sapiens), sequence (Q9BV86 whole entry, looked up): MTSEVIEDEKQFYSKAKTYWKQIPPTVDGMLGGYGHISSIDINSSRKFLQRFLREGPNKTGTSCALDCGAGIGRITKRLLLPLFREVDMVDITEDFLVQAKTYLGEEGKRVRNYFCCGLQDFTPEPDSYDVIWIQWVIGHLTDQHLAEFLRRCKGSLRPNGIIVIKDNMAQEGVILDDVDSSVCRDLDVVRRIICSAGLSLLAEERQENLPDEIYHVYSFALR

Consider `Nc1ccn(C2CO[C@H](CO)O2)c(=O)n1` (some centres not stated), for which the Potency result in experiment [1] was “inactive”.

In the case of `CN1CCCN(C(=O)c2cccc(-c3ccc(C=C4C(=O)Nc5ccc(Cl)cc54)o3)c2)CC1`, the Potency in experiment [2] is 9.16 µM (active). For the molecule `O=C1c2cccc(O)c2C(=O)c2c(O)cc(CO)cc21`, the Potency entry in experiment [3] was “inactive”.

For the molecule `O=c1[nH]c(=O)n([C@H]2C[C@@H](O)[C@@H](CO)O2)cc1C=CBr`, the Potency entry in experiment [3] was “inactive”. With `CCOC(=O)N1CCN([N+]([O-])=NOc2ccc([N+](=O)[O-])cc2[N+](=O)[O-])CC1`, the Potency entry in experiment [4] is “inactive”. Regarding `C#C[C@]1(O)CC[C@@H]2[C@@H]3CCC4=CC(=O)CC[C@@H]4[C@H]3CC[C@@]21CC`, in experiment [4], the Potency result is “inactive”. For the same molecule, the outcome in experiment [5] was inactive. In the case of `CC(C=CC(=O)NO)=C[C@@H](C)C(=O)c1ccc(N(C)C)cc1`, the Potency entry in experiment [4] was “inactive”. Further, the outcome in experiment [5] was inactive. In the case of `OCc1ccccc1O[C@@H]1O[C@H](CO)[C@H](O)[C@H](O)[C@H]1O`, in experiment [4], the Potency entry is “inactive”. Take `C[C@H](CCC(=O)O)[C@H]1CC[C@H]2[C@@H]3[C@H](O)C[C@@H]4C[C@H](O)CC[C@]4(C)[C@@H]3CC[C@]12C`: in experiment [4], the Potency result is “inactive”. For the same molecule, the result in experiment [5] was inactive.

As to `CC(C)(O)[C@H]1CC[C@@](C)([C@H]2[C@@H](O)C[C@@]3(C)[C@@H]4C[C@H](O[C@@H]5O[C@H](CO)[C@@H](O)[C@H](O)[C@@H]5O)[C@H]5C(C)(C)[C@@H](O[C@@H]6OC[C@@H](O)[C@H](O)[C@@H]6O)CC[C@@]56C[C@@]46CC[C@]23C)O1`, in experiment [4], the Potency entry is “inactive”.

On to `COc1cc2ncnc(Nc3cccc(Br)c3)c2cc1OC`, for which, in experiment [4], the Potency result was “inactive”. In experiment [5], the result was inactive.

Regarding `C[C@H]1C[C@H]2[C@@H]3CCC4=CC(=O)C=C[C@]4(C)[C@@H]3C(=O)C[C@]2(C)[C@@]1(O)C(=O)CO`, the Potency result in experiment [4] was “inactive”. For the same molecule, the outcome in experiment [5] was inactive. For the molecule `COC1=C(OC)C(=O)C(CC=C(C)CCC=C(C)CCC=C(C)CCC=C(C)CCC=C(C)CCC=C(C)CCC=C(C)CCC=C(C)CCC=C(C)CCC=C(C)C)=C(C)C1=O`, the Potency result in experiment [4] was “inactive”. For `C=C1CCC2[C@](C)(CO)C(O)CC[C@]2(C)C1CC=C1C(=O)OCC1O` (some centres not stated), in experiment [4], the Potency result was “inactive”. For the molecule `Cc1onc(-c2ccccc2)c1C(=O)N[C@@H]1C(=O)N2[C@@H](C(=O)O)C(C)(C)S[C@@H]12`, the Potency entry in experiment [4] is “inactive”. Besides, the outcome in experiment [5] was inactive. As to `OCC(O)C(O)C(O)CO` (configuration not stated), in experiment [4], the Potency entry was “inactive”. `COc1cc(C=CC(=O)CC(=O)C=Cc2ccc(O)c(OC)c2)ccc1O`: the Potency entry in experiment [4] was “inactive”. Also, the outcome in experiment [5] was inactive. Regarding `O=C(C=CC=Cc1ccc2c(c1)OCO2)N1CCCCC1`, in experiment [4], the Potency result is “inactive”. Regarding `Cc1cc(-c2nnc3n2CCCCC3)c(C)n1-c1ccccc1`, the Potency result in experiment [4] was “inactive”. Besides, in experiment [5], the result was inactive.

In the case of `CC(=O)N[C@H]1[C@@H]([C@H](O)[C@H](O)CO)OC(C(=O)O)=C[C@@H]1N=C(N)N`, the Potency result in experiment [4] is “inactive”. Also, the result in experiment [5] was inactive. On to `CC(=O)OCC(=O)[C@@]12N=C(C)O[C@H]1C[C@H]1[C@@H]3CCC4=CC(=O)C=C[C@]4(C)[C@@H]3[C@@H](O)C[C@@]12C`, for which, in experiment [4], the Potency entry was “inactive”.

As to `CCN1CCN(C(=O)N[C@H](C(=O)N[C@@H]2C(=O)N3C(C(=O)O)=C(CSc4nnnn4C)CS[C@@H]23)c2ccc(O)cc2)C(=O)C1=O`, the activity change, negative = inhibition in experiment [4] was -3.53% [at 12.4 µM]. Take `COC(=O)[C@@H]1CC2=CC(=O)CC[C@]2(C)[C@@]23O[C@@H]2C[C@@]2(C)[C@H](CC[C@@]24CCC(=O)O4)[C@@H]13`: the Potency entry in experiment [4] is “inactive”. Further, in experiment [5], the result was inactive. For the molecule `CNC(=O)c1ccc(Nc2cc(Nc3ccccc3S(=O)(=O)C(C)C)c3cc[nH]c3n2)nc1`, the Potency entry in experiment [4] was “inactive”. For the same molecule, the outcome in experiment [5] was inactive. As to `N#Cc1ccc(COC[C@H]2O[C@@H](n3c(NCc4ccc(Cl)c(Cl)c4)nc4c(N)ncnc43)[C@@H](O)[C@@H]2O)cc1`, the Potency entry in experiment [4] was “inactive”. In addition, in experiment [5], the outcome was inactive. Regarding `CON=C(C(=O)N[C@@H]1C(=O)N2C(C(=O)O)=C(CSC(=O)c3ccco3)CS[C@H]12)c1csc(N)n1`, the Potency result in experiment [4] was “inactive”. Further, the outcome in experiment [5] was inactive.

With `C#C[C@]1(O)CC[C@@H]2[C@@H]3CCc4cc(O)ccc4[C@H]3CC[C@@]21C`, the Potency result in experiment [4] was “inactive”. In addition, the result in experiment [5] was inactive. On to `NC(=O)c1ncn([C@@H]2O[C@H](CO)[C@@H](O)[C@@H]2O)c1N`, for which the Potency entry in experiment [4] was “inactive”. For `CC(=O)ON=C1C(c2c(O)[nH]c3cc(Br)ccc23)=Nc2ccccc21`, in experiment [4], the Potency result was “inactive”.

`CS[C@H]1SC[C@@H]2C(=O)N(C)[C@H](C(C)C)C(=O)OC[C@H](NC(=O)c3cnc4ccccc4n3)C(=O)N[C@H](C)C(=O)N(C)[C@@H]1C(=O)N(C)[C@H](C(C)C)C(=O)OC[C@H](NC(=O)c1cnc3ccccc3n1)C(=O)N[C@H](C)C(=O)N2C`: the Potency result in experiment [4] is “inactive”. The result in experiment [5] was inactive. With `CNC(=O)c1cccc(-c2ccc3c(N4CCOC[C@H]4C)nc(N4CCOC[C@H]4C)nc3n2)c1`, the Potency result in experiment [4] is “inactive”. Turning to `O=C1c2c(O)cccc2[C@@H]([C@@H]2O[C@H](CO)[C@@H](O)[C@H](O)[C@H]2O)c2cc(CO)cc(O)c21`, in experiment [4], the Potency entry was “inactive”. For the same molecule, the outcome in experiment [5] was inactive. Turning to `CC(C=CC1=C(C)CCCC1(C)C)=CC=CC(C)=CC(=O)Nc1ccc(O)cc1`, the Potency result in experiment [4] was “inactive”.

In the case of `CCCNC(=O)[C@H]1O[C@H]1C(=O)N[C@H](C(=O)N1CCC[C@@H]1C(=O)OC)C(C)CC` (some centres not stated), the Potency result in experiment [4] was “inactive”. Also, the outcome in experiment [5] was inactive. Regarding `CN[C@H]1[C@@H](O)[C@@H]2O[C@@H]3O[C@H](C)CC(=O)[C@]3(O)O[C@@H]2[C@@H](NC)[C@H]1O`, in experiment [4], the Potency entry was “inactive”. Further, the outcome in experiment [5] was inactive. `COc1cc(OC)c(NC(=O)Nc2cc(C)on2)cc1Cl`: the Potency result in experiment [4] is “inactive”. The result in experiment [5] was inactive. As to `C=CC[C@@H]1C=C(C)C[C@H](C)C[C@H](OC)[C@H]2O[C@@](O)(C(=O)C(=O)N3CCCC[C@H]3C(=O)O[C@H](C(C)=C[C@@H]3CC[C@H](O)[C@H](OC)C3)[C@@H](C)[C@@H](O)CC1=O)[C@@H](C)C[C@@H]2OC`, in experiment [4], the Potency entry was “inactive”. Moreover, in experiment [6], the molecule was classed as inactive.
